# Results: the supplement of paper PMC4466140
# How the values were obtained:
# Assay in all cases: SPOT peptide array binding signal intensity (averaged, normalized) (arbitrary units (background-subtracted, floor 0; scale differs between SH3 domains)); higher = stronger binding of the SH3 domain to the peptide
# AgAbp1 = target: AgAbp1
# Outline: (§1)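 Four yeast species supplied the SH3 domains, which were expressed as GST fusions in E. coli BL21(DE3) and purified on glutathione Sepharose. Incubation with cellulose membranes carrying synthetic 15-mer peptides, cysteines exchanged for serines, ran overnight at 4°C at 10 μg/ml in TBS-based blocking buffer. Binding signal is reported as normalized, background-subtracted spot intensity averaged over replicates, in arbitrary units not shared between domains.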
# AgBbc1 = target: AgBbc1
# Outline: as §1
# AgBem1-D1 = target: AgBem1-D1
# Outline: as §1
# AgBzz1-D1 = target: AgBzz1-D1
# Outline: as §1
# AgBzz1-D2 = target: AgBzz1-D2
# Outline: as §1
# AgCyk3 = target: AgCyk3
# Outline: as §1
# AgFus1 = target: AgFus1
# Outline: as §1
# AgHof1 = target: AgHof1
# Outline: as §1
# AgHse1 = target: AgHse1
# Outline: as §1
# AgLsb1 = target: AgLsb1
# Outline: as §1
# AgLsb4 = target: AgLsb4
# Outline: as §1
# AgMyo5 = target: AgMyo5
# Outline: as §1
# AgNbp2 = target: AgNbp2
# Outline: as §1
# AgRvs167 = target: AgRvs167
# Outline: as §1
# AgSho1 = target: AgSho1
# Outline: as §1
# AgSla1-D1-D2 = target: AgSla1-D1-D2
# Outline: as §1
# AgSla1-D3 = target: AgSla1-D3
# Outline: as §1
# CaAbp1-D1 = target: CaAbp1-D1
# Outline: as §1
# CaAbp1-D2 = target: CaAbp1-D2
# Outline: as §1
# CaBbc1 = target: CaBbc1
# Outline: as §1
# CaBem1-D1 = target: CaBem1-D1
# Outline: as §1
# CaBzz1-D1 = target: CaBzz1-D1
# Outline: as §1
# CaBzz1-D2 = target: CaBzz1-D2
# Outline: as §1
# CaCyk3 = target: CaCyk3
# Outline: as §1
# CaFus1 = target: CaFus1
# Outline: as §1
# CaHof1 = target: CaHof1
# Outline: as §1
# CaHse1 = target: CaHse1
# Outline: as §1
# CaLsb1 = target: CaLsb1
# Outline: as §1
# CaLsb4 = target: CaLsb4
# Outline: as §1
# CaMyo5 = target: CaMyo5
# Outline: as §1
binder,measurement,setting,value
MSPLGAPPPPPHKDH,SPOT peptide array binding signal intensity,AgAbp1,≤ 0
same,SPOT peptide array binding signal intensity,AgBbc1,≤ 0
same,SPOT peptide array binding signal intensity,AgBem1-D1,≤ 0
same,SPOT peptide array binding signal intensity,AgBzz1-D1,6.5
same,SPOT peptide array binding signal intensity,AgBzz1-D2,9
same,SPOT peptide array binding signal intensity,AgCyk3,1
same,SPOT peptide array binding signal intensity,AgFus1,1.5
same,SPOT peptide array binding signal intensity,AgHof1,≤ 0
same,SPOT peptide array binding signal intensity,AgHse1,23
same,SPOT peptide array binding signal intensity,AgLsb1,≤ 0
same,SPOT peptide array binding signal intensity,AgLsb4,≤ 0
same,SPOT peptide array binding signal intensity,AgMyo5,449
same,SPOT peptide array binding signal intensity,AgNbp2,5
same,SPOT peptide array binding signal intensity,AgRvs167,1
same,SPOT peptide array binding signal intensity,AgSho1,4
same,SPOT peptide array binding signal intensity,AgSla1-D1-D2,2
same,SPOT peptide array binding signal intensity,AgSla1-D3,≤ 0
same,SPOT peptide array binding signal intensity,CaAbp1-D1,≤ 0
same,SPOT peptide array binding signal intensity,CaAbp1-D2,≤ 0
same,SPOT peptide array binding signal intensity,CaBbc1,0.5
same,SPOT peptide array binding signal intensity,CaBem1-D1,≤ 0
same,SPOT peptide array binding signal intensity,CaBzz1-D1,10
same,SPOT peptide array binding signal intensity,CaBzz1-D2,3.25
same,SPOT peptide array binding signal intensity,CaCyk3,≤ 0
same,SPOT peptide array binding signal intensity,CaFus1,42
same,SPOT peptide array binding signal intensity,CaHof1,0.75
same,SPOT peptide array binding signal intensity,CaHse1,5.75
same,SPOT peptide array binding signal intensity,CaLsb1,0.75
same,SPOT peptide array binding signal intensity,CaLsb4,≤ 0
same,SPOT peptide array binding signal intensity,CaMyo5,46.5
